In PubChem BioAssay (NCATS):
Values without a mark were called inactive. Inconclusive results are not listed. The source made the active and inactive calls. Unless noted, calls follow the shape of the dose curve; as a rule, active = well fitted curve in either direction with a large enough effect (not every such curve was filed as active); inconclusive = small, poorly fitted or top-dose-only effect, or another doubt; inactive = flat fitted curve, though single readings scatter.

Key:
[1] = target: Lysosomal acid glucosylceramidase (Homo sapiens) (UniProt P04062); experiment: Glucocerebrosidase-p2 (AID 348; in the data active = potency below about 10 µM; also: potency is read from the fitted curve at half-maximal effect); details: purified GBA, blue fluorogenic substrate, 40 min
Sequence of Lysosomal acid glucosylceramidase (Homo sapiens) (P04062 whole entry, looked up): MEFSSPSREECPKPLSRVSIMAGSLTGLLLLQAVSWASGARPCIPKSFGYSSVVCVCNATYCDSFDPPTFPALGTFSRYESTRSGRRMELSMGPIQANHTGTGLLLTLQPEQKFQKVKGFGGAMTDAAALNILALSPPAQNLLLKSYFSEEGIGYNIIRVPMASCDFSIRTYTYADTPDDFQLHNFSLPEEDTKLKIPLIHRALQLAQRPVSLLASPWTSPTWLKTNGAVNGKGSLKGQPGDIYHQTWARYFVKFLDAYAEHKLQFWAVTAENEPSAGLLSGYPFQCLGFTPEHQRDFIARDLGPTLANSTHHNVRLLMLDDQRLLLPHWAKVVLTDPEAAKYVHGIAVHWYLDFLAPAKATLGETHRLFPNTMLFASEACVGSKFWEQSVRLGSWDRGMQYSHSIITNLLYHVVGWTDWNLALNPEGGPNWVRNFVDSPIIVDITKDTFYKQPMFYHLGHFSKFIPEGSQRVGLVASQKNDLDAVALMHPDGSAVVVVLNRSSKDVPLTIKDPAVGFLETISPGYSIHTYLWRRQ
Outline: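 Normal human glucocerebrosidase (0.2 nM) with blue fluorogenic substrate (80 uM final) in citrate/phosphate pH 5.9 with 10mM sodium taurocholate, 0.01% tween-20; 40 min RT, NaOH/glycine stop; fluorescence Ex 365/Em 440; AC50 from a titration from 0.6 nM upwards.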

[2] = AP1 Signaling Pathway (AID 357); details: ME-180 AP-1-bla reporter, EGF-induced, beta-lactamase ratio, 5 h; at 7.69 µM (top of the series) unless noted;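 also: ME-180 reporter cells stimulated with EGF at its EC50 level; % is scaled to controls: 0 for no effect and ±100 for the full control effect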
Outline: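 Cells are seeded overnight, exposed to compound titrations and an EC50 level of EGF for 5 hours at 37 °C, then loaded with CCF4 dye for 2.5 hours. Beta-lactamase activity under the AP-1 element is read as a blue/green ratio.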

[3] = NFAT Signaling Pathway (AID 444); details: Jurkat NFAT-bla M1, carbachol, beta-lactamase ratio, 5 h; at 7.69 µM (top of the series) unless noted;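 also: carbachol stimulus at about its EC50 of 1 µM final; % is scaled to controls: 0 for no effect and ±100 for the full control effect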
Outline: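 Jurkat cells carrying an NFAT-driven β-lactamase reporter and co-transfected muscarinic M1 receptor were treated with compound plus carbachol (1 uM final, an EC50 level) for 5 h at 37 °C. CCF4 loading followed for 1 h at RT; 460/530 nm ratio gave %activity.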

[4] = Stat Signaling Pathway (AID 446); details: ME-180 (cervical carcinoma) SIE beta-lactamase reporter, IL-6 stimulated, 5 h; at 7.69 µM (top of the series) unless noted;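 also: ME-180 cervical cancer cells given 40 pM IL-6 alongside compound; SIE-controlled beta-lactamase reporter measured as 460/530 nm FRET emission ratio; % is scaled to controls: 0 for no effect and ±100 for the full control effect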
Outline: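 Compound effects on IL-6-induced STAT reporter activity were measured in ME-180 cells. After overnight culture, cells were co-treated with 40 pM IL-6 for 5 hrs before beta-lactamase substrate loading at room temperature.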

[5] = target: Glucocorticoid receptor (Homo sapiens) (UniProt P04150); experiment: GR-GFP Redistribution (AID 450;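 active = compounds whose dose series gives a full or clear partial fitted curve of increased nuclear translocation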; also: potency is read from the fitted curve at half-maximal effect); details: U2OS GR-GFP nuclear translocation, laser cytometry, 2 h
Sequence of Glucocorticoid receptor (Homo sapiens) (P04150 whole entry, looked up, the tested form may be a part): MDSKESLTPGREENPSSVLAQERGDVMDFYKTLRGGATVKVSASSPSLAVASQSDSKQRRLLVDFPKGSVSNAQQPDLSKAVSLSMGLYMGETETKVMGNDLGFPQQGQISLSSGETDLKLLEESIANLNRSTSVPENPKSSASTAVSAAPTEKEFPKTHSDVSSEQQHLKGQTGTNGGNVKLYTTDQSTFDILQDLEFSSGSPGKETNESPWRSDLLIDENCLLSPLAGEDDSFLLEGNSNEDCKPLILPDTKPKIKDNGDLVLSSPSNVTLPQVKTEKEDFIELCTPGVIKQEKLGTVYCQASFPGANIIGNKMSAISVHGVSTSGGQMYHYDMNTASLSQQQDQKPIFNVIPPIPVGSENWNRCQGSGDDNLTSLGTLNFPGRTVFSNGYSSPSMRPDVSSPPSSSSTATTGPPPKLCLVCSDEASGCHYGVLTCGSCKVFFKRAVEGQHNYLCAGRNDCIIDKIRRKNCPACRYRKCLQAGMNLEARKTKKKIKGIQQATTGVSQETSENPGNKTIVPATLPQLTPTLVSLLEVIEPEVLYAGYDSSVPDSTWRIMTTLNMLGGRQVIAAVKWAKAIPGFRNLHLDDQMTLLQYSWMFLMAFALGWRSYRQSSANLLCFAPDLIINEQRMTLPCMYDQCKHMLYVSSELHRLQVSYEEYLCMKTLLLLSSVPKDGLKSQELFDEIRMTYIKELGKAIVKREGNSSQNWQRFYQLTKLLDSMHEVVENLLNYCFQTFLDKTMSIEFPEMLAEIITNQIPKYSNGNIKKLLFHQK

[6] = target: Glucocorticoid receptor (Homo sapiens) (UniProt P04150); experiment: GR-EFC Redistribution (AID 451; calls by dose curve; also: potency is read from the fitted curve at half-maximal effect); details: CHO-K1 GR-EFC translocation, beta-gal luminescence, 2 h
Outline: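 CHO-K1 cells stably expressing nuclear-localized β-gal enzyme acceptor and GR fused C-terminally to the enzyme donor fragment; ligand-driven nuclear translocation restores β-gal by complementation. Compounds titrated up to 46 uM final, 2 h at 37 °C; luminescence read.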

[7] = target: Mitogen-activated protein kinase 10 (Mus musculus) (UniProt Q61831); experiment: JNK3 AlphaScreen Assay (AID 530); details: JNK3 lysate, c-Jun phosphorylation; series mostly up to 11.4 µM;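 also: kinase came from lysate of stimulated human HepG2 cells; signal reports phosphorylation of biotinylated GST-cJun 1-79 at Ser73 with 10 µM ATP; % is scaled to controls: 0 for no effect and ±100 for the full control effect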
Outline: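 Biotinylated GST-cJun(1-79) served as substrate for JNK3 in HepG2 lysates stimulated with IL-1beta and TNF-alpha. ATP was 10 uM final, pH 7.6. Ser73 phosphorylation was quantified by AlphaScreen (680 nm excitation).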

[8] = target: 3',5'-cyclic-AMP phosphodiesterase 4B (Homo sapiens) (UniProt Q07343); experiment: qHTS Assay for Inhibitors of PDE-IV (AID 607; active = well fitted activation curve with a large enough effect in the main read-out, with a control signal flat, not every such curve was filed as active; also: % of control where 0% means no effect); details: HEK293 ACTOne CNG channel cells, membrane potential fluorescence; series mostly up to 22.9 µM
Sequence of 3',5'-cyclic-AMP phosphodiesterase 4B (Homo sapiens) (Q07343 whole entry, looked up): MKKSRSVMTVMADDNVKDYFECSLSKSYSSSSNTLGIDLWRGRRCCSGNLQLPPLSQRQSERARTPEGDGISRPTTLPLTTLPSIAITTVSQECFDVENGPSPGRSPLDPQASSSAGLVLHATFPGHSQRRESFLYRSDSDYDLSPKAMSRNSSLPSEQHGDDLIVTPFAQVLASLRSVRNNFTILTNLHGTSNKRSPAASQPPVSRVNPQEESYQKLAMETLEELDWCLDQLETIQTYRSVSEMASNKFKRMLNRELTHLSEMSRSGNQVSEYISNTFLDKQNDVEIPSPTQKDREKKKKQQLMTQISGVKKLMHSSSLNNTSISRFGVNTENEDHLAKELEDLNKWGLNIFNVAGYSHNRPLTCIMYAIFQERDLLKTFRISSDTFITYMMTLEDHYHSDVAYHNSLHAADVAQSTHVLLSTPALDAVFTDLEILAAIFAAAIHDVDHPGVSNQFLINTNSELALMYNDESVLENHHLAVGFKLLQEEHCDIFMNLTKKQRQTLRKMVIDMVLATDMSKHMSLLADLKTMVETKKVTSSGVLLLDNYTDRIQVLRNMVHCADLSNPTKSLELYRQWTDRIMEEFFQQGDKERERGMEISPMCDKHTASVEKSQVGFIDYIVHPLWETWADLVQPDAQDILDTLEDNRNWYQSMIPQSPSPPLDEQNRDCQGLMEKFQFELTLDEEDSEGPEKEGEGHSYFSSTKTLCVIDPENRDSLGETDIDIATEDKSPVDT
Outline: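 ACTOne HEK293 cells carry a modified cAMP-gated CNG channel and express endogenous PDE4; plated 1000 cells/well, compounds up to 22.9 uM final. Membrane-potential dye fluorescence (ex 535/em 590) was read; parental cells received 10 uM forskolin + 100 uM RO 20-1724.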

[9] = target: Cytochrome P450 1A2 (Homo sapiens) (UniProt P05177); experiment: p450-cyp1a2 (AID 410; calls by dose curve; also: potency is read from the fitted curve at half-maximal effect); details: recombinant CYP1A2, luciferin-ME demethylation, luminescence; series mostly up to 11.4 µM
Sequence of Cytochrome P450 1A2 (Homo sapiens) (P05177 whole entry, looked up): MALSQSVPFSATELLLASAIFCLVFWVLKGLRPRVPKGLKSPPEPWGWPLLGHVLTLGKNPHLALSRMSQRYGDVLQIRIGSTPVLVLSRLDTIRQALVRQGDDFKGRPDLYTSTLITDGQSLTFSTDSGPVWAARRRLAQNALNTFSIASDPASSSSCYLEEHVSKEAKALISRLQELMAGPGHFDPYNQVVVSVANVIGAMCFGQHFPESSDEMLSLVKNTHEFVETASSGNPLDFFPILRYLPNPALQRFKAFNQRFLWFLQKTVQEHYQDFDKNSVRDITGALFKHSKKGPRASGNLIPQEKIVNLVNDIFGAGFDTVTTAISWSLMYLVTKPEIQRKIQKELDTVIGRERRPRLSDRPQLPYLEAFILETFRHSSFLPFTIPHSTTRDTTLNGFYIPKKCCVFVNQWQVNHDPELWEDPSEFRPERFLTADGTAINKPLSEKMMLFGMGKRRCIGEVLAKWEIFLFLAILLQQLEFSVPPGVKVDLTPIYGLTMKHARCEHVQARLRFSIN
Outline: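 Read-out is luminescence from luciferin produced by CYP1A2 demethylation of Luciferin-ME (100uM, at Km). Detection reagent stopped the 60 min NADPH-dependent reaction; signals were normalized to 57 uM furafylline.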

[10] = target: Cytochrome P450 3A4 (Homo sapiens) (UniProt P08684); experiment: qHTS Assay for Activators of Cytochrome P450 3A4 (AID 885; active = well fitted activation curve with a large enough effect; also: nearly all actives have a fitted effect of over 65% in size); details: recombinant CYP3A4, Luciferin-PPXE luminescence, 60 min; series mostly up to 11.4 µM
Sequence of Cytochrome P450 3A4 (Homo sapiens) (P08684 whole entry, looked up): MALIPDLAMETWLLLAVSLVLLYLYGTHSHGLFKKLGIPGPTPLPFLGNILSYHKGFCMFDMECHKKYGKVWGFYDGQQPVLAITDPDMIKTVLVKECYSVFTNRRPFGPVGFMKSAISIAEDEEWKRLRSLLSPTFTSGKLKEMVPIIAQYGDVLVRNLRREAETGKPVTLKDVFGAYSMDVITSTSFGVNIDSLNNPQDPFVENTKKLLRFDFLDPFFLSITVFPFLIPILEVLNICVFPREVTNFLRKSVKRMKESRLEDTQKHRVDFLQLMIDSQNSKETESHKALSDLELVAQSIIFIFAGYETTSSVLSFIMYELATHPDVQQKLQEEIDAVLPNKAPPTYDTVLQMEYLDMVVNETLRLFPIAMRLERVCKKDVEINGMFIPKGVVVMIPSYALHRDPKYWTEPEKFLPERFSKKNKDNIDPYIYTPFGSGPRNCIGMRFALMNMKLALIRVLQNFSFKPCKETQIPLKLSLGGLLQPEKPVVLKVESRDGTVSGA
Outline: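 CYP3A4 activity: Luciferin-PPXE O-dealkylation, 25uM substrate, 200mM KPO4, RT throughout. Read-out is luciferase luminescence; higher values reflect activation.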

SMILES	Potency [1]	activity change, negative = inhibition [2]	activity change, negative = inhibition [3]	activity, negative = inhibition [4]	Potency [5]	Potency [6]	Potency [7]	Potency [8]	Potency [9]	Potency [10]
Cn1c(N)nc2c(nc(OCc3ccccc3)n2[C@@H]2O[C@H](CO)[C@@H](O)[C@@H]2O)c1=O	> 11.4 µM	2.38%	6.31%	-1.71%	> 46 µM	> 9.22 µM	inactive	inactive	–	–
CN1CCN(c2ncc3nc(-c4cccs4)c(=O)n(C[C@H]4CCCO4)c3n2)CC1	> 11.4 µM	19.1%	–	–	> 9.22 µM	> 46 µM	inactive	–	12.6 µM (active)	inactive
